# In all, about 1,100 compounds were measured (“Wnt reporter firefly/Renilla luciferase ratio relative to plate median”: median about 1.1, highest 2% from about 1.6 on). For the sample, the highest values were picked, then their nearest neighbours and some compounds at random.
# Tested on: HEK293T (UBE3A T485A transfected, BAR Wnt reporter)
# Assay: Wnt reporter firefly/Renilla luciferase ratio relative to plate median (fold (linear ratio)); higher = more Wnt/beta-catenin reporter activation
# Details: 24 h
# Procedure, shortened: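 Chemicals at 0.01–100 uM were left on transfected HEK293T cells for 24 h, after a four-hour wait following transfection. The cells held a BAR firefly luciferase Wnt reporter, TK-Renilla and an expression plasmid. Wnt activity, as the firefly/Renilla ratio from a Dual-Glo luciferase readout, and cell health, as raw Renilla, were median-centred within each plate. Results average four biological replicates.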
SMILES,Wnt reporter firefly/Renilla luciferase ratio (concentration: 0.1 uM),Wnt reporter firefly/Renilla luciferase ratio (concentration: 1 uM),Wnt reporter firefly/Renilla luciferase ratio (concentration: 10 uM),Wnt reporter firefly/Renilla luciferase ratio (concentration: 100 uM),Wnt reporter firefly/Renilla luciferase ratio (concentration: 0.01 uM)
O=c1c(-c2ccc(O)cc2)coc2cc(O)ccc12 [Daidzein],1.11,1.11,1.12,0.372,
COC(=O)CC(=O)OC [Dimethyl malonate],1.02,1.16,0.907,1.28,
Cc1cnc(-c2cnc(NCCNc3ccc(C#N)cn3)nc2-c2ccc(Cl)cc2Cl)[nH]1,1.5,5.86,128,,1.03
CC1CCC(NC(=O)N(CCCl)N=O)CC1 (stereo unspecified) [Semustine],0.921,0.986,0.864,0.475,1.09
CCN(CC)CCNc1ccc(CNC=O)c2sc3ccc(OC)cc3c(=O)c12,1.79,0.887,0.373,,
OCCNCCO [Diethanolamine],1.17,0.992,1.4,2.49,
"CC(C)c1cccc(C(C)C)c1 [1,3-Diisopropylbenzene]",1.14,0.929,1.33,1.5,
CC(C)CCO [Isopentyl alcohol],1.15,0.978,1.1,1.03,
CCCCCCC(CCCCCCCCCCC(=O)OCC(COC(C)=O)OC(C)=O)OC(C)=O (stereo unspecified) [Grinstad Soft-N-Safe],0.94,1.29,1.08,1.54,
O=c1c(-c2ccc(O)cc2)coc2cc(O)cc(O)c12 [Genistein],1.45,1.16,0.958,0.631,1.71
O=c1[nH]c2ccc(S(=O)CCN3CCC(Cc4ccc(F)cc4)CC3)cc2o1 (stereo unspecified) [Besonprodil],1.11,0.965,0.993,0.313,
CN(C)[C@@H]1C(O)=C(C(N)=O)C(=O)[C@@]2(O)C(O)=C3C(=O)c4c(O)cccc4[C@@](C)(O)[C@H]3C[C@@H]12 [Tetracycline],1.15,1.17,1.43,0.703,
COc1ccc(C(=O)Nc2nc3ccccc3c(NCc3ccccc3)c2C#N)cc1,1.27,1.14,0.744,0.357,
"CC(C)(c1cc(Br)c(O)c(Br)c1)c1cc(Br)c(O)c(Br)c1 [3,3',5,5'-Tetrabromobisphenol A]",1.05,0.95,1.03,0.332,
CN1CCC[C@H]1c1cccnc1 [Nicotine],1.15,1.19,1.12,1.18,
C1N2CN3CN1CN(C2)C3 [Methenamine],1.17,1.16,1.23,1.71,
COCCOC[C@H](CC1(C(=O)N[C@H]2CC[C@@H](C(=O)O)CC2)CCCC1)C(=O)Oc1ccc2c(c1)CCC2 [Candoxatril],1.15,1.05,1,0.894,
C[C@@H]1C[C@H]2[C@@H]3CCC4=CC(=O)C=C[C@]4(C)[C@@]3(F)[C@@H](O)C[C@]2(C)[C@@]1(O)C(=O)COP(=O)([O-])[O-].[Na+].[Na+] [Dexamethasone sodium phosphate],1.15,1.09,1.2,0.968,
O=C([O-])c1[nH]n(-c2ccc(S(=O)(=O)[O-])cc2)c(=O)c1/N=N/c1ccc(S(=O)(=O)[O-])cc1.[Na+].[Na+].[Na+] [FD&C Yellow 5],1.26,0.877,1.26,1.86,
C/C=C/c1ccc(OC)cc1 [(E)-Anethole],1.22,0.971,1.15,1.58,

SMILES,Wnt reporter firefly/Renilla luciferase ratio (concentration: 0.1 uM),Wnt reporter firefly/Renilla luciferase ratio (concentration: 1 uM),Wnt reporter firefly/Renilla luciferase ratio (concentration: 10 uM),Wnt reporter firefly/Renilla luciferase ratio (concentration: 100 uM),Wnt reporter firefly/Renilla luciferase ratio (concentration: 0.01 uM)
Oc1ccc2ccccc2c1/N=N/c1ccccc1 [C.I. Solvent Yellow 14],1.12,1.2,1.14,1.37,
O=C1c2c(O)cccc2Cc2cccc(O)c21 [Anthralin],0.825,1.04,1.46,0.798,
O=S(=O)([O-])c1ccc(/N=N/c2c(O)ccc3cc(S(=O)(=O)[O-])ccc23)cc1.[Na+].[Na+] [FD&C Yellow 6],1.08,0.966,1.22,2.05,
CC(C)(C)c1cc(/C=C2\SC(=N)NC2=O)cc(C(C)(C)C)c1O.CS(=O)(=O)O [Darbufelone mesylate],1.11,0.907,1.28,,
C[C@]12CC[C@@H]3c4ccc(O)cc4CC[C@H]3[C@@H]1CC[C@@H]2O [17beta-Estradiol],0.999,0.932,0.591,,
Cl.NCC1(Cc2noc(=O)[nH]2)CCCCC1,0.992,0.928,0.857,1.16,
CCOC(=O)c1ccc(O)cc1 [Ethylparaben],0.886,0.966,0.941,0.734,
CS(=O)(=O)c1ccc([C@@H](CC2CCCC2)C(=O)Nc2cnccn2)cc1Cl,1.12,1.16,0.922,0.278,
"Cc1ccc(C)c(C)c1 [1,2,4-Trimethylbenzene]",0.982,0.965,0.884,1.09,
COc1ccc([N+](=O)[O-])cc1N [2-Methoxy-5-nitroaniline],0.964,0.988,1.04,1.14,
CN(C)[C@@H]1C(O)=C(C(N)=O)C(=O)[C@@]2(O)C(O)=C3C(=O)c4c(O)cccc4[C@@](C)(O)[C@H]3[C@H](O)[C@@H]12.O.O [Oxytetracycline dihydrate],2.3,1.22,1.34,0.951,1.55
c1ccc2c(c1)-c1cccc3c1c-2cc1ccccc13 [Benzo(b)fluoranthene],1.22,1.22,1.45,1.45,
CN(C)[C@@H]1C(O)=C(C(N)=O)C(=O)[C@@]2(O)C(O)=C3C(=O)c4c(O)cccc4[C@@](C)(O)[C@H]3[C@H](O)[C@@H]12.Cl [Oxytetracycline hydrochloride],1.09,1.03,0.562,0.0778,
"CC1(C)C(=O)N(Br)C(=O)N1Br [1,3-Dibromo-5,5-dimethylhydantoin]",0.79,1.01,1.06,1.25,
c1ccc2[nH]c(-c3cscn3)nc2c1 [Thiabendazole],1.03,1.08,1.27,1.24,1.24
[Cl-].[Li+],0.845,0.926,0.875,1.27,0.768
"CC1(C)C(=O)N(Cl)C(=O)N1Cl [1,3-Dichloro-5,5-dimethylhydantoin]",0.845,0.849,0.887,1.63,
CCCCC(CC)CO (stereo unspecified) [2-Ethyl-1-hexanol],0.976,0.988,1.62,0.964,
CCCCc1oc2ccccc2c1C(=O)c1cc(I)c(OCCN(CC)CC)c(I)c1.Cl [Amiodarone hydrochloride],1.18,1.09,1,1.11,
CC(=O)OC/C=C(\C)CCC=C(C)C [Geranyl acetate],1.1,0.97,1.27,1.23,

SMILES,Wnt reporter firefly/Renilla luciferase ratio (concentration: 0.1 uM),Wnt reporter firefly/Renilla luciferase ratio (concentration: 1 uM),Wnt reporter firefly/Renilla luciferase ratio (concentration: 10 uM),Wnt reporter firefly/Renilla luciferase ratio (concentration: 100 uM),Wnt reporter firefly/Renilla luciferase ratio (concentration: 0.01 uM)
CCCCCCCCCCCCc1ccccc1 [Dodecylbenzene],1.06,1.03,1.08,0.984,
Cc1ncc([C@@H](CCCCCCc2ccc3c(n2)NCCC3)CC(=O)O)cn1,1.25,1.42,1.78,1.55,
O=c1c(O)c(-c2ccc(O)c(O)c2)oc2cc(O)cc(O)c12 [Quercetin],1.1,1.09,1.38,,
C=CC(=C)CCC=C(C)C [Myrcene],1.05,0.768,1.02,1.15,
c1ccc(Nc2ccccc2)cc1 [Diphenylamine],1.08,1.19,1.18,1.24,1.05
CC/C(=C(/CC)c1ccc(O)cc1)c1ccc(O)cc1 [Diethylstilbestrol],0.897,0.807,0.741,0.205,
CC(C)NCC(O)c1ccc(O)c(O)c1.Cl (stereo unspecified) [Isoproterenol hydrochloride],1.1,1.23,1.15,0.309,
Oc1ccc(O)cc1 [Hydroquinone],0.941,0.865,0.902,0.377,
Cc1nc(-c2ccc3c(c2)CCN(CCC2CCC(NC(=O)/C=C/c4ccc(F)cc4)CC2)CC3)no1.Cl (stereo unspecified),1.22,0.948,0.916,0.983,
COc1cc(S(=O)(=O)[O-])c(C)cc1/N=N/c1c(O)ccc2cc(S(=O)(=O)[O-])ccc12.[Na+].[Na+],1.19,1,1.45,2.21,
Cc1ccc2ncccc2c1 [6-Methylquinoline],0.931,0.836,1.29,1.81,
NC(CCCP(=O)(O)O)C(=O)O (racemic),1.19,0.925,0.918,1.69,1.35
c1ccc2ncccc2c1 [Quinoline],0.857,1.13,1.43,1.26,
O=C(O)c1cc(/N=N/c2ccc(S(=O)(=O)Nc3ccccn3)cc2)ccc1O [Sulfasalazine],0.944,0.993,1.33,3.01,
Cc1occc1C(=O)Nc1ccc(C(=O)N2CCC(F)(F)/C(=C\C(=O)N3CCC(N4CCCCC4)CC3)c3ccccc32)cc1.Cc1occc1C(=O)Nc1ccc(C(=O)N2CCC(F)(F)/C(=C\C(=O)N3CCC(N4CCCCC4)CC3)c3ccccc32)cc1.O=C(O)/C=C/C(=O)O,1.22,0.982,0.94,,
CCCCC(CC)COP(=O)(OCC(CC)CCCC)OCC(CC)CCCC (stereo unspecified) [Tris(2-ethylhexyl) phosphate],0.978,1.17,1.11,0.917,
NC(=O)N1C(=O)C(C(=O)c2cc(Cl)cs2)c2cc(F)c(Cl)cc21 (stereo unspecified),0.988,0.996,1.38,1.26,
C[C@]12CC[C@@H]3c4ccc(O)cc4CC[C@H]3[C@@H]1CC[C@H]2O [17alpha-Estradiol],0.699,1.04,0.715,,
CC(C)=CCCC(C)CCO (stereo unspecified) [Citronellol],1.07,0.904,1.18,1.64,
CCCCC(CC)COC(=O)CCCCCCCCC(=O)OCC(CC)CCCC (stereo unspecified) [Bis(2-ethylhexyl) decanedioate],0.935,1.08,1.07,1.12,

# Source: the supplement of paper PMC9254222
